The campaign covered roughly 39,000 compounds. About 500 (1.3%) were called active. The full list was thinned out, with actives kept by preference.
Test system: S. aureus RN4220
Assay: growth inhibition call (relative growth <= 0.2)
Settings: 50 µM

Growth inhibition call, inactive:
CC(C)CC#Cc1ccc2c(c1)O[C@H](CN(C)S(=O)(=O)c1ccc(F)cc1)[C@H](C)CN([C@H](C)CO)S2(=O)=O, C[C@@H]1CCCCO[C@@H](CN(C)Cc2ccc(Cl)c(Cl)c2)[C@@H](C)CN([C@H](C)CO)C(=O)c2cc(NC(=O)C3CCCCC3)ccc2O1, COc1cc(C(C)=O)ccc1O, CC1(C(=O)O)CCC2(C)CCC3(C)C(=CC(=O)C4C5(C)CCC(O)C(C)(C)C5CCC43C)C2C1 (stereo unspecified), Cc1ccc(-c2cnc3c(c2)C(=O)N([C@H](C)CO)C[C@@H](C)[C@H](CN(C)C(=O)Cc2cccnc2)O3)cc1, C[C@@H]1CN([C@@H](C)CO)C(=O)c2cc(NC(=O)Nc3ccc(F)cc3)ccc2O[C@@H](C)CCCCO[C@@H]1CN(C)C(=O)NC1CCCCC1, Cc1ccc(S(=O)(=O)Nc2cccc3c2O[C@H](CN(C)C(=O)Nc2cccc4ccccc24)[C@@H](C)CN([C@@H](C)CO)C3=O)cc1, CCC(=O)Nc1ccc2ccccc2c1, CN1CCN(C(=O)C[C@H]2CC[C@@H]3[C@H](COc4ccc(NC(=O)c5cscn5)cc4C(=O)N3C)O2)CC1, C[C@H](CO)N1C[C@H](C)[C@H](CN(C)CC2CC2)OCCCC[C@H](C)Oc2ccc(NC(=O)Nc3ccc(C(F)(F)F)cc3)cc2C1=O, CC(C)NC(=O)Nc1ccc2c(c1)C(=O)N([C@@H](C)CO)C[C@@H](C)[C@H](CN(C)C(=O)Nc1ccc3c(c1)OCO3)O2, C[C@@H]1CN([C@@H](C)CO)C(=O)c2c(c3ccccc3n2C)-c2ccccc2CO[C@H]1CN(C)Cc1ccc(C(=O)O)cc1, COC1=C2C[C@@H](C)C[C@H](OC)[C@H](O)[C@@H](C)/C=C(\C)[C@H](OC(N)=O)[C@@H](OC)/C=C\C=C(/C)C(=O)NC(=CC1=O)C2=O, COC(=O)[C@@H]1N2C(=O)[C@@H](N3C[C@](C)(OC)O[C@@H](Cc4ccccc4)[C@H]3/C=C/C3CC3)[C@H]2SC1(C)C, C[C@@H]1CN([C@@H](C)CO)C(=O)c2cc(NS(=O)(=O)c3cccs3)ccc2O[C@H]1CN(C)CC1CC1, C[C@H](CO)N1C[C@H](C)[C@@H](CN(C)Cc2ccncc2)OCCCC[C@H](C)Oc2ccc(NC(=O)Nc3ccc4c(c3)OCO4)cc2C1=O, C[C@H](CO)N1C[C@H](C)[C@H](CN(C)C(=O)CCC(F)(F)F)OCCCC[C@H](C)Oc2ccc(NC(=O)Nc3ccccc3)cc2C1=O, COc1ccc2c3c([nH]c2c1)[C@H](CO)N(C[C@]13CCN(CC1)CC1CCCCC1)C(=O)Nc1cccc(c1)F, OCc1ncc[nH]1, C[C@@H]1CN([C@@H](C)CO)C(=O)c2cccc(NC(=O)C3CCCCC3)c2O[C@H]1CN(C)C(=O)Nc1ccc(C(F)(F)F)cc1, Cn1cnc(CCNC(=O)C[C@@H]2CC[C@@H]3[C@H](COC[C@@H](O)CN3C(=O)Nc3ccc(C(F)(F)F)cc3)O2)c1, O=c1cc(CN2CC[C@H](N3CCOCC3)[C@H](CCCO)C2)nc2c(O)cccn12, Cc1noc(C)c1NC(=O)N(C)C[C@@H]1Oc2ccc(NS(=O)(=O)c3cn(C)cn3)cc2CC(=O)N([C@H](C)CO)C[C@@H]1C, COc1ccc(CN(C)C[C@H]2Oc3c(NS(=O)(=O)c4cn(C)cn4)cccc3C(=O)N([C@@H](C)CO)C[C@@H]2C)cc1, Cc1noc(C)c1S(=O)(=O)Nc1ccc2c(c1)CC(=O)N([C@@H](C)CO)C[C@H](C)[C@H](CN(C)S(=O)(=O)c1cn(C)cn1)O2, C[C@H](CO)N1C[C@H](C)[C@@H](CN(C)C(=O)Cc2ccncc2)Oc2ncc(C#Cc3ccccc3F)cc2C1=O, C[C@H]1CN([C@@H](C)CO)C(=O)c2cccc(NS(=O)(=O)c3cn(C)cn3)c2O[C@@H]1CN(C)Cc1ccc(C(=O)Nc2ccccc2N)cc1, CN(c1ncccc1CNc1nc(Nc2ccc3c(c2)CC(=O)N3)ncc1C(F)(F)F)S(C)(=O)=O, Cn1c(-c2ccccc2)c[nH]c1=S, C[C@@H]1CN([C@H](C)CO)C(=O)Cc2cc(NC(=O)CCCCCC(=O)Nc3ccccc3N)ccc2O[C@H]1CN(C)C(=O)Nc1ccc(F)cc1

Growth inhibition call, active:
C=CC1=C(C(=O)O)N2C(=O)[C@@H](NC(=O)/C(=N/O)c3csc(N)n3)[C@H]2SC1, COC(=O)CCCCCCC(=O)Nc1ccc(NC(=O)CCCC[P+](c2ccccc2)(c2ccccc2)c2ccccc2)cc1, COc1ccc2c(c1)n(CCN)c(=O)n2C(=O)[C@@H]1C[C@H](C)CC[C@H]1C(C)C, CCCCCC=CCCC(=O)NC1C(Oc2c3cc4cc2Oc2ccc(cc2Cl)C(OC2OC(CO)C(O)C(O)C2NC(C)=O)C2NC(=O)C(NC(=O)C4NC(=O)C4NC(=O)C(Cc5ccc(c(Cl)c5)O3)NC(=O)C(N)c3ccc(O)c(c3)Oc3cc(O)cc4c3)c3ccc(O)c(c3)-c3c(OC4OC(CO)C(O)C(O)C4O)cc(O)cc3C(C(=O)O)NC2=O)OC(CO)C(O)C1O (stereo unspecified) [TEICOPLANIN [A(2-1) shown]], Cl.O=C(O)c1cn(-c2ccc(F)cc2)c2cc(N3CCNCC3)c(F)cc2c1=O, Cc1scc2c1N(C(=O)CN1CCN(C)CC1)c1ccccc1NC2=O.Cl

From the antibiotic and cytotoxicity screens of Wong et al. (2023)
